Experimental data as given in PubChem BioAssay AID1159580 (chemical genetic matrix, 2015).
Among all 5,500 compounds or so, about 2,000 (36%) were called active. About 18% were inconclusive and are not listed. Cut-off read from the data, not from the text of the source: active = normalized growth mostly below about 0.91 (no sharp cut-off); inconclusive = no clear call, values can overlap the other calls; inactive = mostly above about 0.92. Some of the results follow.

Experiment: chemical genetic growth profiling, strain panel (AID 1159580);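 note: tested at 20 µM; growth read once vehicle control cultures reached saturation at 30 °C; 1 = growth at the plate median or of vehicle wells; lower values mean less growth of the strain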
Conditions: growth OD
[1] = S. cerevisiae deletion strains, locus YAL013W, strain DEP1, active compounds read low
[2] = S. cerevisiae deletion strains, locus YBR229C, strain ROT2, active compounds read low
[3] = S. cerevisiae deletion strains, locus YDL101C, strain DUN1, active compounds read low
[4] = S. cerevisiae deletion strains, locus YDL134C, strain PPH21, active compounds read low
[5] = S. cerevisiae deletion strains, locus YDR150W, strain NUM1, active compounds read low
[6] = S. cerevisiae deletion strains, locus YEL061C, strain CIN8, active compounds read low
[7] = S. cerevisiae deletion strains, locus YGR078C, strain PAC10, active compounds read low
[8] = S. cerevisiae deletion strains, locus YHR030C, strain SLT2, active compounds read low
[9] = S. cerevisiae deletion strains, locus YHR087W, strain rtc3, active compounds read low
[10] = S. cerevisiae deletion strains, locus YJR043C, strain POL32, active compounds read low
[11] = S. cerevisiae deletion strains, locus YJR075W, strain HOC1, active compounds read low
[12] = S. cerevisiae deletion strains, locus YKL190W, strain CNB1, active compounds read low
[13] = S. cerevisiae deletion strains, locus YLR039C, strain RIC1, active compounds read low
[14] = S. cerevisiae deletion strains, locus YLR058C, strain SHM2 (second series), active compounds read low
[15] = S. cerevisiae deletion strains, locus YLR085C, strain ARP6, active compounds read low
[16] = S. cerevisiae deletion strains, locus YLR262C, strain YPT6, active compounds read low
[17] = S. cerevisiae deletion strains, locus YML094W, strain GIM5, active compounds read low
[18] = S. cerevisiae deletion strains, locus YMR219W, strain ESC1, active compounds read low
[19] = S. cerevisiae deletion strains, locus YMR263W, strain SAP30, active compounds read low
[20] = S. cerevisiae deletion strains, locus YNL153C, strain GIM3, active compounds read low
[21] = S. cerevisiae deletion strains, locus YNL298W, strain CLA4 (second series), active compounds read low
[22] = S. cerevisiae deletion strains, locus YNL322C, strain KRE1, active compounds read low
[23] = S. cerevisiae deletion strains, locus YNR030W, strain Alg12, active compounds read low
[24] = S. cerevisiae deletion strains, locus YOL006C, strain TOP1, active compounds read low
[25] = S. cerevisiae deletion strains, locus YPL055C, strain LGE1, active compounds read low
[26] = S. cerevisiae deletion strains, locus YPL241C, strain CIN2, active compounds read low
[27] = S. cerevisiae deletion strains, locus YPR135W, strain CTF4, active compounds read low
[28] = S. cerevisiae deletion strains, locus YCL061C, strain MRC1, active compounds read low
[29] = S. cerevisiae deletion strains, locus YJL187C, strain SWE1, active compounds read low
[30] = S. cerevisiae deletion strains, locus YMR307W, strain GAS1, active compounds read low
[31] = S. cerevisiae strains, strain wild type, active compounds read low
[32] = S. cerevisiae deletion strains, locus YGR229C, strain SMI1, active compounds read low

Measured: normalized growth

Cc1c(Br)sc2ccc(Cl)cc12
active: [4] 0.849 | [8] 0.294 | [13] 0.733 | [15] 0.708 | [16] 0.709 | [17] 0.864 | [21] 0.782
inactive: [1] 0.987 | [2] 0.936 | [3] 0.96 | [5] 1.03 | [6] 0.909 | [7] 0.952 | [9] 0.963 | [10] 1.05 | [11] 0.955 | [12] 0.959 | [14] 0.952 | [18] 0.948 | [19] 0.99 | [20] 0.98 | [22] 0.976 | [23] 0.926 | [24] 0.891 | [25] 1.04 | [26] 0.939 | [27] 0.953

Cc1csc2ccc(Cl)cc12
inactive: [1] 0.994 | [2] 0.998 | [28] 1.01 | [3] 1.02 | [5] 0.993 | [6] 1.01 | [7] 0.998 | [8] 1.07 | [9] 0.999 | [29] 1.02 | [10] 1 | [11] 0.98 | [12] 1.01 | [13] 1.07 | [14] 1 | [15] 1.03 | [16] 1.04 | [17] 1.01 | [18] 1 | [19] 1.01 | [30] 1.07 | [20] 1.02 | [21] 1.06 | [22] 1.01 | [23] 1.03 | [25] 0.996 | [26] 1.02 | [27] 1 | [31] 1.01

NC(N)=[N+]1CCc2ccccc2C1
inactive: S. cerevisiae deletion strains, locus YAL040C, strain CLN3, active compounds read low 0.966 | S. cerevisiae deletion strains, locus YCL061C, strain MRC1 (second series), active compounds read low 0.989 | [5] 1 | S. cerevisiae deletion strains, locus YDR363W, strain ESC2, active compounds read low 0.904 | S. cerevisiae deletion strains, locus YER002W, strain NOP16, active compounds read low 0.982 | [32] 0.962 | [19] 0.988 | [30] 1 | S. cerevisiae deletion strains, locus YNL128W, strain TEP1, active compounds read low 0.992 | [20] 1 | S. cerevisiae deletion strains, locus YNL175C, strain NOP13, active compounds read low 0.991 | S. cerevisiae deletion strains, locus YNL197C, strain WHI3, active compounds read low 0.984 | S. cerevisiae deletion strains, locus YNL224C, strain SQS1, active compounds read low 1.01 | [22] 0.972 | S. cerevisiae deletion strains, locus YOR083W, strain WHI5 (second series), active compounds read low 0.969 | [25] 0.944

COc1cc(OC)nc(N)n1
inactive: [1] 1.02 | [2] 0.958 | [28] 1.03 | [3] 1.04 | [5] 1.03 | [6] 1 | [7] 1.03 | [32] 0.979 | [8] 1.06 | [9] 0.974 | [29] 1.02 | [10] 1.06 | [11] 1.01 | [12] 0.992 | [13] 0.946 | [14] 0.991 | [15] 0.949 | [16] 0.96 | [17] 0.986 | [18] 0.98 | [19] 1.02 | [20] 1.02 | [21] 0.99 | [22] 0.988 | [23] 0.999 | [24] 1.01 | [25] 1.02 | [26] 1.02 | [27] 1.06 | [31] 0.985

O=C1ON=C(c2ccccc2)/C1=C/c1ccc(Cl)cc1
active: [1] 0.174 | [2] 0.145 | [3] 0.203 | [4] 0.77 | [6] 0.637 | [7] 0.138 | [8] 0.16 | [9] 0.172 | [10] 0.198 | [11] 0.129 | [12] 0.523 | [13] 0.782 | [14] 0.311 | [15] 0.297 | [17] 0.584 | [18] 0.172 | [20] 0.105 | [21] 0.481 | [22] 0.472 | [23] 0.462 | [25] 0.11 | [26] 0.331 | [27] 0.294
inactive: [16] 0.834
